Results on 30 compounds are retold here after PubChem BioAssay (EPA / NIEHS).

Assay [1] can be described thus: ATG_M_06_TRANS: Attagene TRANS-FACTORIAL HepG2 Assay for M06 Transcription Factor (Internal Marker) (AID 2282983).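 Further: reporter transcript level by RT-PCR then capillary electrophoresis fluorescence.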 Conditions: HepG2 Attagene TRANS M06 internal marker reporter. An outline of the steps: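 Human liver HepG2 cells bearing transiently transfected chimeric NR-GAL4 reporter units were treated with chemicals for 24 h. Total RNA was reverse-transcribed, reporter sequences amplified and labelled, then quantified by capillary electrophoresis. Activity was fitted upward relative to DMSO.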

Assay [2] in a line: ATG_M_32_TRANS: Attagene TRANS-FACTORIAL HepG2 Assay for M32 Transcription Factor (Internal Marker) (AID 2282984).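 Further: transcript level of a background control reporter unit measured by RT-PCR and capillary electrophoresis.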 Conditions: HepG2 Attagene TRANS M32 internal marker reporter. An outline of the steps: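 Internal background reporter in transfected HepG2: after 24 h chemical exposure, RNA reverse-transcribed, reporter cDNA amplified, fluorescently labelled and HpaI-cut, then sized by capillary electrophoresis. Gain of signal fitted against DMSO control.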

The target in assay [3] is Nuclear receptor subfamily 4 group A member 2 (Homo sapiens) (UniProt P43354). As to the kind of experiment: ATG_NURR1_TRANS: Attagene TRANS-FACTORIAL HepG2 Assay for human Nuclear Receptor Related Protein 1 (NURR1) (AID 2282985). Conditions: HepG2 Attagene TRANS reporter, mRNA readout. In outline:
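Reporter transcript induction, measured by RT-PCR with fluorescent labelling, HpaI digestion and capillary electrophoresis, after 24 hr dosing of human HepG2 cells transiently expressing an exogenous NR-Gal4 fusion with GAL4-UAS-driven reporters; DMSO as baseline.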

In assay [4] the target is Transcriptional activator Myb (Homo sapiens) (UniProt P10242). As to the kind of experiment: ATG_Myb_CIS: Attagene CIS-FACTORIAL HepG2 Assay for human Myeloblastosis (Myb) Proto-Oncogene Transcription Factor (AID 2282986; active means hit-call score of the fitted dose curve at least 0.9, where 1 is the maximum; inactive means score below 0.9). Conditions: HepG2 Attagene CIS-FACTORIAL Myb reporter transcription; actives raise or lower the signal. An outline of the steps:
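In this HepG2 transient-transfection format, cis-regulated reporter mRNA is quantified 24 h post-dosing by RT-PCR with capillary electrophoresis, fitted bidirectionally to DMSO baseline.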

Assay [5] has as its target Nuclear respiratory factor 1 (Homo sapiens) (UniProt Q16656). As to the kind of experiment: ATG_NRF1_CIS: Attagene CIS-FACTORIAL HepG2 Assay for human Nuclear Respiratory Factor 1 (NRF1) Orphan Gene (AID 2282987; active means hit-call score of the fitted dose curve at least 0.9, where 1 is the maximum; inactive means score below 0.9). Conditions: HepG2 NRF1 cis-element reporter, Attagene multiplex; actives raise or lower the signal. An outline of the steps:
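Using DMSO as baseline, gain- or loss-of-signal was fitted for reporter mRNA levels in HepG2 cells transiently transfected with cis-regulated reporter units. Samples were taken 24 h after dosing and read by RT-PCR with capillary electrophoresis.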

The target in assay [6] is Oxysterols receptor LXR-beta (Homo sapiens) (UniProt P55055). The assay can be described thus: ATG_LXRb_TRANS: Attagene TRANS-FACTORIAL HepG2 Assay for human Liver X Receptor beta (LXRb) (AID 2282981). Conditions: HepG2 Attagene TRANS GAL4-LXRb reporter, mRNA. In outline: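 After 24 h chemical treatment of transfected HepG2 cells carrying exogenous NR-Gal4 chimeras, reporter mRNA was quantified by fluorescent RT-PCR and capillary electrophoresis; activity taken as increase over DMSO controls.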
Oxysterols receptor LXR-beta (Homo sapiens), sequence (P55055 whole entry, looked up, the tested form may be a part): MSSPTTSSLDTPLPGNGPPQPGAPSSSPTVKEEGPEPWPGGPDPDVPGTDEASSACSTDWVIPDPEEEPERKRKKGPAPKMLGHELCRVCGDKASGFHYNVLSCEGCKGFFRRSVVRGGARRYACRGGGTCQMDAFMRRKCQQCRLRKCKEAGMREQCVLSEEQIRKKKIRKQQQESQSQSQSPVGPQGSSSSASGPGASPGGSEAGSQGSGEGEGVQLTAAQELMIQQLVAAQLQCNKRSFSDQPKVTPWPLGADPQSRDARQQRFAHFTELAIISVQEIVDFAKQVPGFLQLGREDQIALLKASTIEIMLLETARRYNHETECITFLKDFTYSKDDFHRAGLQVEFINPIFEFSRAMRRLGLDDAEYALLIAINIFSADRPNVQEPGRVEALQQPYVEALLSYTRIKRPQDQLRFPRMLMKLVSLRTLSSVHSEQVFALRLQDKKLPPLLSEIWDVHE

Assay [7] has as its target Oxysterols receptor LXR-alpha (Homo sapiens) (UniProt Q13133). As to the kind of experiment: ATG_LXRa_TRANS: Attagene TRANS-FACTORIAL HepG2 Assay for human Liver X Receptor alpha (LXRa) (AID 2282980). Conditions: HepG2 Attagene TRANS reporter, LXRa transactivation. An outline of the steps:
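Transient HepG2 transfectants, 24 h dosing, RT-PCR/CE mRNA reporter quantitation; gain-of-signal vs DMSO.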

Records with an inconclusive call do not appear. Active and inactive are the calls of the source. How the source made its calls, unless noted: active means hit-call score of the fitted dose curve at least 0.9, where 1 is the maximum; inconclusive means response in the unintended direction; inactive means score below 0.9.

Nuclear respiratory factor 1 (Homo sapiens), sequence (Q16656 whole entry, looked up): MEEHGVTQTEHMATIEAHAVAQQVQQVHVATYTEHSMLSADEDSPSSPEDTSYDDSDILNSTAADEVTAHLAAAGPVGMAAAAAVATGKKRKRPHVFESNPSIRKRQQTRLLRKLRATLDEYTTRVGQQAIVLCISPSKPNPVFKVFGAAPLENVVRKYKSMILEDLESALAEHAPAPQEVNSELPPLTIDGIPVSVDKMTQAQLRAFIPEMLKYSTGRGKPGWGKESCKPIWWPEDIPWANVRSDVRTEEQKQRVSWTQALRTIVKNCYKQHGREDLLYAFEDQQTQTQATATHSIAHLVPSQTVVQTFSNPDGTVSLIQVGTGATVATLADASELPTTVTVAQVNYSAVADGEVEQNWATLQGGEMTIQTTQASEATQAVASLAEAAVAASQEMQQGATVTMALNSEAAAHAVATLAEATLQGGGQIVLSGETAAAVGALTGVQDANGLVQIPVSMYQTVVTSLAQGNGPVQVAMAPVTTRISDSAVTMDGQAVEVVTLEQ
Nuclear receptor subfamily 4 group A member 2 (Homo sapiens), sequence (P43354 whole entry, looked up, the tested form may be a part): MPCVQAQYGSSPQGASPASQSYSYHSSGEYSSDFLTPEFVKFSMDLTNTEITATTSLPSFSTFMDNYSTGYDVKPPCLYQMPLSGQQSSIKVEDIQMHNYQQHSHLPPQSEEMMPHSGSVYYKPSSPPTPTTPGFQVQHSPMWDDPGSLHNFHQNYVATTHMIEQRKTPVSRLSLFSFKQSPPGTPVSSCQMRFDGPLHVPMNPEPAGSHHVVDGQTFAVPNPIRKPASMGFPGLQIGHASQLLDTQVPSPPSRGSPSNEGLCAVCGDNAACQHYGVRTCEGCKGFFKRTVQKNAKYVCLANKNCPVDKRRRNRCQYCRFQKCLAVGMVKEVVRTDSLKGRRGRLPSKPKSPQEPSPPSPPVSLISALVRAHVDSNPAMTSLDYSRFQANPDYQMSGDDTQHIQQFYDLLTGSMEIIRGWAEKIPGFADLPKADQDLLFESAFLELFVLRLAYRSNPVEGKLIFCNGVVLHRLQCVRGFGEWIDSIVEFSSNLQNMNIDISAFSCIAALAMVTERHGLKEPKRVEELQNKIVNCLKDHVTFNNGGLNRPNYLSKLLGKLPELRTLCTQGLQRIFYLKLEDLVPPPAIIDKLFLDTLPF
Oxysterols receptor LXR-alpha (Homo sapiens), sequence (Q13133 whole entry, looked up): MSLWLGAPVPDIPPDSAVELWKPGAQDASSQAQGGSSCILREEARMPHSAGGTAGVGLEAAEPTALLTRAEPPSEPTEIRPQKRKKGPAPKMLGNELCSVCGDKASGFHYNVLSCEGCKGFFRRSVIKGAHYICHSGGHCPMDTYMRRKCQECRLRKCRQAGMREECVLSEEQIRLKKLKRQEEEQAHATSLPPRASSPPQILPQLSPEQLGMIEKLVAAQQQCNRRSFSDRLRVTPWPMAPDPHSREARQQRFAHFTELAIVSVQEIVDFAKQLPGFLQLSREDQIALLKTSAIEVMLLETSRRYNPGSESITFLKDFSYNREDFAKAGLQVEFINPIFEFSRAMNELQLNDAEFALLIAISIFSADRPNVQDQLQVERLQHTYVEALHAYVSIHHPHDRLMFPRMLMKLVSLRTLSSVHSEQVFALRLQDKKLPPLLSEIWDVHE
Transcriptional activator Myb (Homo sapiens), sequence (P10242 whole entry, looked up): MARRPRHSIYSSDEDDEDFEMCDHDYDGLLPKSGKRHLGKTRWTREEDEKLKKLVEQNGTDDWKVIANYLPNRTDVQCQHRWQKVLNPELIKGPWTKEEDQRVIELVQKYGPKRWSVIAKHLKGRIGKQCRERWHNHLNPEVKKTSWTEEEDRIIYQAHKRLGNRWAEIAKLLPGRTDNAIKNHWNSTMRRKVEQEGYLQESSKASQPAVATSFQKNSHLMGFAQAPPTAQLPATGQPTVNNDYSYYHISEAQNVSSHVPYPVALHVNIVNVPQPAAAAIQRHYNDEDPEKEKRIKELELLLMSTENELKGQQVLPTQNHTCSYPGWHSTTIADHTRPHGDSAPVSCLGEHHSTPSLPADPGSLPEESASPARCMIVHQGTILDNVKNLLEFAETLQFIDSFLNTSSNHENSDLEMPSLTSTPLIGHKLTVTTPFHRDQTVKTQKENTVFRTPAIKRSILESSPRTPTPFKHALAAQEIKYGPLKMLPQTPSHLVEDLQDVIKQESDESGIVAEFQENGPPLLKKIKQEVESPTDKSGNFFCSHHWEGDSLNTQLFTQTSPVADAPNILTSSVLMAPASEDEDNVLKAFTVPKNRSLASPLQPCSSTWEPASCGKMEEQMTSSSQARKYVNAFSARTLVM

For the compound `CCCc1cc(=O)[nH]c(=S)[nH]1`, the result in assay [1], in assay [2], in assay [3], in assay [4] and in assay [5] was inactive.

As for `Nc1ccc2c(c1)C(=O)c1ccccc1C2=O`, the call in assay [6], in assay [1], in assay [3], in assay [4] and in assay [5] was inactive.

Regarding `CC(=O)C(C)=CC1C(C)=CCCC1(C)C` (stereo unspecified), the compound was called inactive in assay [1], in assay [2], in assay [3], in assay [4] and in assay [5].

On to `CNC(=O)[C@H]1O[C@@H](n2cnc3c(NCc4cc(Cl)ccc4OCc4cc(C)no4)ncnc32)[C@H](O)[C@@H]1N`, for which the compound was classed as inactive in assay [7], in assay [1], in assay [4] and in assay [5].

Consider `Cc1ccc(Cl)cc1`, for which the call in assay [6], in assay [1], in assay [2], in assay [3], in assay [4] and in assay [5] was inactive.

For `c1cc(-c2ccncc2)ccn1`, the compound was called inactive in assay [7], in assay [3], in assay [4] and in assay [5].

For `CC=Cc1ccc(O)c(OC)c1`, the call in assay [1], in assay [3], in assay [4] and in assay [5] was inactive.

Take `O=C(O)Cc1ccccc1Nc1c(Cl)cccc1Cl`: the compound was classed as inactive in assay [2], in assay [3], in assay [4] and in assay [5].

Consider `CCCCCCCCCCO`, for which the compound was called inactive in assay [1], in assay [4] and in assay [5].

With `Cc1cccc([N+](=O)[O-])c1C`, the outcome in assay [1], in assay [2], in assay [3], in assay [4] and in assay [5] was inactive.

In the case of `COc1ccc2c(c1)c(CC(=O)O)c(C)n2C(=O)c1ccc(Cl)cc1`, the outcome in assay [7], in assay [2], in assay [4] and in assay [5] was inactive.

In the case of `O=C(OCCCCCOC(=O)c1ccccc1)c1ccccc1`, the outcome in assay [7], in assay [3], in assay [4] and in assay [5] was inactive.

On to `C[C@]12C=CC(=O)C=C1CC[C@@H]1[C@@H]2C(=O)C[C@@]2(C)[C@H]1CC[C@]2(O)C(=O)CO`, for which the compound was called inactive in assay [6], in assay [1], in assay [4] and in assay [5].

Turning to `CN1CCCC1=O`, the call in assay [7], in assay [6], in assay [1], in assay [3], in assay [4] and in assay [5] was inactive.

`CCCCN(CCCC)CCCC`: the compound was called inactive in assay [1], in assay [2], in assay [3], in assay [4] and in assay [5].

Consider `Oc1ccc2ccccc2c1N=Nc1ccccc1`, for which the compound was classed as inactive in assay [7], in assay [6], in assay [1], in assay [3], in assay [4] and in assay [5].

For `C1CCC(SSC2CCCCC2)CC1`, the compound was classed as inactive in assay [7], in assay [6], in assay [1], in assay [4] and in assay [5].

With `CC(=O)OCCOCCOCCOC(C)=O`, the call in assay [6], in assay [1], in assay [4] and in assay [5] was inactive.

Take `CNCc1cc(F)ccc1Oc1ccc(Cl)c(Cl)c1`: the compound was called inactive in assay [1], in assay [4] and in assay [5].

Take `CC1=C(/C=C/C(C)=C/C=C/C(C)=C/CO)C(C)(C)CCC1`: the outcome in assay [6], in assay [1], in assay [2], in assay [4] and in assay [5] was inactive. Moreover, in assay [3], the AC50 is 2.86 µM (active).

Take `CCCCOC(=O)CCCCCCCCC(=O)OCCCC`: the outcome in assay [4] and in assay [5] was inactive.

As to `NCC1(Cc2noc(=O)[nH]2)CCCCC1`, the outcome in assay [7], in assay [1], in assay [3], in assay [4] and in assay [5] was inactive.

Turning to `Oc1ccc2c(c1)OC[C@@H](N1CCC(O)(c3ccc(F)cc3)CC1)[C@H]2O`, the outcome in assay [1], in assay [3], in assay [4] and in assay [5] was inactive.

Consider `CCCCCCCC=O`, for which the call in assay [6], in assay [1], in assay [3], in assay [4] and in assay [5] was inactive.

Take `O=c1c(O)c(-c2ccc(O)c(O)c2)oc2cc(O)cc(O)c12`: the call in assay [7], in assay [6], in assay [2], in assay [3], in assay [4] and in assay [5] was inactive.

Regarding `COc1ccc(S(=O)(=O)N2C(=O)[C@@](c3ccccc3OC)(N3C[C@H](O)C[C@H]3C(=O)N(C)C)c3cc(Cl)ccc32)c(OC)c1`, the outcome in assay [3] and in assay [5] was inactive. In assay [4], the AC50 was 163 µM (active).

On to `Cc1ccc(C)c(O)c1C`, for which the call in assay [1], in assay [4] and in assay [5] was inactive.

For the compound `O=[N+]([O-])C(CO)(CO)CO`, the result in assay [7], in assay [2], in assay [4] and in assay [5] was inactive.

In the case of `NCCO`, the outcome in assay [6], in assay [3], in assay [4] and in assay [5] was inactive.

On to `CCOC(=O)CCC(=O)OCC`, for which the result in assay [1], in assay [4] and in assay [5] was inactive.
